Compound activity as filed in PubChem BioAssay.
Only some compounds are listed: those with a hit (about 6.2% of all), similar ones and a draw of the others.
FMDV inh = foot and mouth disease virus antiviral activity; hit rate 1.2% among 410,000; AID 1159524; FMDV antiviral cell-based qHTS; Potency, µM (series often up to 57.9 µM), inactives show at the highest dose activity change, negative = inhibition, most hits filed as inhibitors; calls by dose curve; tested in HEK293T cells; also: read-out not given here; potency is read from the fitted curve at half-maximal effect; nearly all actives have a fitted effect of over 45% in size
LASV entry inh = blocks Lassa virus binding to or entry into cells; Lassa virus pseudotype entry inhibition, cell reporter; Potency, µM (top dose mostly 37.9 µM), for the others: at the highest dose activity change, negative = inhibition, usual class: inhibitors; hit rate 1.2% among 300,000; calls by dose curve; tested in HEK293 cells; also: potency is read from the fitted curve at half-maximal effect; nearly all actives have a fitted effect of over 50% in size
MARV entry inh = inhibitors of Marburg virus binding or cell entry; AID 540276; Potency, µM (doses to about 37.8 µM), inactives show at the top dose activity change, negative = inhibition, hits mostly inhibitors; Marburg virus pseudotyped entry inhibition, cell reporter; hit rate 1.8% among 300,000; calls by dose curve; tested in HEK293 cells; also: potency is read from the fitted curve at half-maximal effect
HCMV inh = inhibitors of human cytomegalovirus. activity change, negative = inhibition, % at 57.5 µM. AID 1259415. hit rate 4.5% among 410,000. HFF cells, HCMV-luciferase reporter, 72 h; hits give low values; in the data active = activity change below about -60%; inconclusive = no clear call, values can overlap the other calls; inactive = above about -39%
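After 16 h attachment at 37C, HFF cells received test compound and HCMV-luciferase (1 PFU/cell); reporter luminescence read 72 h later, data normalized against buffer-only and known inhibitor Salinomycin.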
Active calls of the source: *; [ ] = dose if it differs, or a comment. % is scaled to controls: 0 for no effect and ±100 for the full control effect.

`COc1ccccc1C1N(c2ccc(Cl)cc2)C(=O)C2CCCN21` (stereo not drawn) gave FMDV inh -15%, LASV entry inh inconclusive, MARV entry inh 4.6µM* and HCMV inh -75*.
O=C(Nc1ccc(-c2nc3ccccc3o2)cc1)c1ccc(N2C(=O)C3C4C=CC(C4)C3C2=O)cc1 (stereo not drawn) was read as LASV entry inh 15µM*, MARV entry inh -38% and HCMV inh -18.
Screening CCC(C)NCC(=O)Nc1ccc(-c2nc3cc(NC(=O)CNC(C)CC)ccc3o2)cc1 (stereo not drawn) returned FMDV inh -7%, LASV entry inh inconclusive, MARV entry inh inconclusive and HCMV inh -84*.
Screening COc1ccc(OCC(=O)N2CCN(C(=O)c3cc(OC)c(OC)c(OC)c3)CC2)cc1 returned FMDV inh -14%, LASV entry inh -15%[46.1 µM] and HCMV inh -17.
For CCOC(=O)c1ccccc1NC(=O)C1CCN(c2ncnc3sc(C)c(C)c23)CC1 the results were FMDV inh inconclusive, LASV entry inh -14% and MARV entry inh 2%[46.1 µM].
For O=C1c2ccccc2COc2ccc(O)cc21 the results were FMDV inh 36%, LASV entry inh 23%, MARV entry inh 19% and HCMV inh 1.
Screening COc1cccc(/C=N/Nc2ccc(C(=O)O)cc2)c1O returned FMDV inh 3.5µM* and HCMV inh -95*.
`COc1ccccc1NC(=O)c1ccc(CN(c2cc(Cl)ccc2C)S(=O)(=O)c2ccccc2)cc1` gave FMDV inh -16%, LASV entry inh 5%, MARV entry inh inconclusive and HCMV inh -20.
`COc1cc(OC)cc(C(=O)Nc2nc(-c3nnn(-c4ccc(C)cc4)c3C)ns2)c1` gave FMDV inh inconclusive, LASV entry inh -3%[46.1 µM] and HCMV inh -106*.
`O=C(Nc1ncn[nH]1)c1ccc(Cl)c(S(=O)(=O)Nc2ccc(Cl)cc2)c1` gave FMDV inh 22%, LASV entry inh 9%, MARV entry inh 4% and HCMV inh -3.
For COc1ccc(OC)c(CCNC(=O)c2cc3c(-c4ccccc4F)nn(C)c3s2)c1 the results were FMDV inh inconclusive, LASV entry inh inconclusive, MARV entry inh inconclusive and HCMV inh -90*.
Cc1c(C(=O)OCCOc2ccccc2)[nH]c2c1C(=O)CC(c1ccccc1)C2 (stereo not drawn) was read as FMDV inh -19%, LASV entry inh -23%[46.1 µM], MARV entry inh inconclusive and HCMV inh -37.
For COc1ccc(NC(=O)c2ccc([N+](=O)[O-])s2)c([N+](=O)[O-])c1 the results were FMDV inh 35% and HCMV inh -85*.
`Cc1nnc(SCC(=O)Nc2nccs2)s1` gave FMDV inh 17%, LASV entry inh -1%, MARV entry inh 5% and HCMV inh -4.
Screening CCOc1ccc(NC(=O)CSc2nc(O)c(C)c(=O)n2-c2ccc(F)cc2)cc1 returned FMDV inh -8%, LASV entry inh 8%, MARV entry inh inconclusive and HCMV inh -2.
`O=C(NCCc1ccc(Cl)cc1)c1ccc2c(c1)N(Cc1ccc(F)cc1Cl)C(=O)CS2` gave FMDV inh -24%, LASV entry inh inconclusive, MARV entry inh -28%[46.1 µM] and HCMV inh -64*.
CC(C)(C)OC(=O)N1CCC(c2c(C(=O)NC3CCN(Cc4ccccc4)CC3)cnn2-c2ccc(F)cc2F)CC1 was read as FMDV inh -1%, LASV entry inh -9%[46.1 µM] and HCMV inh 0.
`CCOc1ccc(C(=O)NC(=S)N2CCN(c3ccc(C(F)(F)F)cc3[N+](=O)[O-])CC2)cc1` gave FMDV inh -11%, LASV entry inh -2%, MARV entry inh inconclusive and HCMV inh 21.
O=C(Nc1ccccc1N1CCOCC1)c1cc2c(s1)CCCCC2 was read as FMDV inh 40%, LASV entry inh inconclusive, MARV entry inh inconclusive and HCMV inh -34.
`Cc1ccc(Cn2c(SCc3ccc(C(=O)NC4CCCCC4)cc3)nc3ccncc32)cc1` gave FMDV inh inconclusive, MARV entry inh -26%[46.1 µM] and HCMV inh inconclusive.
`Cc1cc(Cl)c(OCCOCCN2CCN(C)CC2)c(Br)c1` gave FMDV inh -13%, LASV entry inh -29%[46.1 µM], MARV entry inh inconclusive and HCMV inh 3.
Screening CN(CCCNC(=O)c1cc2c(Cl)nc3ccccc3c2s1)Cc1ccccc1 returned FMDV inh -14%, LASV entry inh inconclusive, MARV entry inh 10µM* and HCMV inh inconclusive.
`Cn1cc(CN2CCc3c([nH]c4ccccc34)C2C2CCCCC2)cn1` (stereo not drawn) gave FMDV inh -16%, LASV entry inh 11%, MARV entry inh inconclusive and HCMV inh 19.
Screening CCN1CCN(C(=O)c2ccc3c(c2)N(Cc2ccc(C)cc2)CCS3)CC1 returned FMDV inh 27% and HCMV inh -85*.
